# According to paper PMC7862700, “An all-to-all approach to the identification of sequence-specific readers for epigenetic DNA modifications on cytosine”:
# Tests used:
# Experiment in all cases: DAPPL (digital affinity profiling via proximity ligation, sequencing); 10 mM Tris-HCl pH 7.5, 50 mM NaCl, 1 mM DTT, 4% glycerol, room temperature, 30 min; GST-TFs on glutathione beads, 16-mer random dsDNA library, 0.1% formaldehyde crosslink after washing; high values mean tight binding
# Settings in all cases: protein: recombinant; tags: N-terminal GST; dsDNA, one strand shown
# FLI1 = molecular target: T1, FLI1 (Homo sapiens, UniProt Q01543 1-452)
# T1 sequence: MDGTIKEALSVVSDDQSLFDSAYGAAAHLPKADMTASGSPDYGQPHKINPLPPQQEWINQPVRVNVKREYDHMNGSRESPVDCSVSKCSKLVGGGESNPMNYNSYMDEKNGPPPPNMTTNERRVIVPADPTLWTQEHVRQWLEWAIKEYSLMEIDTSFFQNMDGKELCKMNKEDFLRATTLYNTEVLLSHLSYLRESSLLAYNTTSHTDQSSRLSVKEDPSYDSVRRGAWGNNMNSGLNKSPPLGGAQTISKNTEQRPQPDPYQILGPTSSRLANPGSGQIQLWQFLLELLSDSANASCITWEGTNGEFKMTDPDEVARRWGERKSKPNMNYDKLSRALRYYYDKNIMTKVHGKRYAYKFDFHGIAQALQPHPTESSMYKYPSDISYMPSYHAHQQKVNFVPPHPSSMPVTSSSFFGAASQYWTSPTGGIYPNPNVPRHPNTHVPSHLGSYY
# Summary of the method: (§1)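 Pools were built from human transcription factors expressed in yeast as GST fusions, captured on glutathione beads and DNA-barcoded, along with a tag-only sample. Incubation with 200 nmole of a 16-mer random double-stranded DNA library lasted 30 min at room temperature in Tris/NaCl/DTT/glycerol buffer, and was followed by washing, 0.1% formaldehyde crosslinking, proximity ligation, PCR amplification and Illumina NextSeq500 sequencing. Binding signal is the quotient of each hexamer's read frequency for a factor and its frequency for the tag-only sample.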
# ELK1 = molecular target: T2, ELK1 (Homo sapiens, UniProt P19419 1-428)
# T2 sequence: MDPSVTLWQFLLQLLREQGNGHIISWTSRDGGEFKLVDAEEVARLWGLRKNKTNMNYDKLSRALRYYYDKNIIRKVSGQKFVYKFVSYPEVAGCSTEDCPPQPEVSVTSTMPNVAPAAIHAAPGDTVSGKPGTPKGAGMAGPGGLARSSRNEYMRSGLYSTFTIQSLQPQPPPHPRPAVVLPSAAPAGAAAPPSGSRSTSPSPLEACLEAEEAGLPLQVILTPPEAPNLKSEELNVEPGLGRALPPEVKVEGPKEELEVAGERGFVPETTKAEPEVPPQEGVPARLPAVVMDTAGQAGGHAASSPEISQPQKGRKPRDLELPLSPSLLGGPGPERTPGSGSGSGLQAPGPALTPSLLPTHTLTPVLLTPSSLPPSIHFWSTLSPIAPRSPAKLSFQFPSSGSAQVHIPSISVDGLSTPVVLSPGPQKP
# Summary of the method: as §1
# GABPA = molecular target: T3, GABPA (Homo sapiens, UniProt Q06546 1-454)
# T3 sequence: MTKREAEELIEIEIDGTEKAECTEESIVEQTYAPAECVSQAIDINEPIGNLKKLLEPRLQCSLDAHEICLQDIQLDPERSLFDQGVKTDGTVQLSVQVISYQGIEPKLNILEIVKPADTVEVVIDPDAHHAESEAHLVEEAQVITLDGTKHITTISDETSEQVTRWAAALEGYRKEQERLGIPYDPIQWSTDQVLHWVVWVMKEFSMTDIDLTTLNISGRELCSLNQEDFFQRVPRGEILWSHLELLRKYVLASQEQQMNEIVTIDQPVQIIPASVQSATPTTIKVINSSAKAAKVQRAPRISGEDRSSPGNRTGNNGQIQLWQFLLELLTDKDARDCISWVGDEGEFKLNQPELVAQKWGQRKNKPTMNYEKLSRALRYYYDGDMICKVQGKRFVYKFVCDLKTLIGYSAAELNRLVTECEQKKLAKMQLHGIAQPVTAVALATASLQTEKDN
# Summary of the method: as §1
# ERG = molecular target: T4, ERG (Homo sapiens, UniProt P11308 1-479)
# T4 sequence: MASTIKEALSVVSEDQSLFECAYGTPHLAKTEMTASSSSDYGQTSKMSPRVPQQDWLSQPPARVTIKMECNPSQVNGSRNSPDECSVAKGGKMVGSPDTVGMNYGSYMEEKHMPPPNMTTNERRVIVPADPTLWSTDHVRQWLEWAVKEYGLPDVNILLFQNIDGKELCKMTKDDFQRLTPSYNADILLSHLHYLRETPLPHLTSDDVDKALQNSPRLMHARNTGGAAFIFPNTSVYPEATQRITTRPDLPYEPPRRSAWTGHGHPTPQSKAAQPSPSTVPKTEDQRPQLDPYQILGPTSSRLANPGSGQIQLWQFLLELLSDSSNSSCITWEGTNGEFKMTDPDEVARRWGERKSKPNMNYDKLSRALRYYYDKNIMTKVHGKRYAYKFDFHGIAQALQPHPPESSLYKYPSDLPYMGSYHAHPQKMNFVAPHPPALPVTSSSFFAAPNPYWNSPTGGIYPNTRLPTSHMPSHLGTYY
# Summary of the method: as §1
# ELF1 = ELF1 (Homo sapiens, UniProt P32519 1-619)
# Sequence of ELF1 (P32519 whole entry): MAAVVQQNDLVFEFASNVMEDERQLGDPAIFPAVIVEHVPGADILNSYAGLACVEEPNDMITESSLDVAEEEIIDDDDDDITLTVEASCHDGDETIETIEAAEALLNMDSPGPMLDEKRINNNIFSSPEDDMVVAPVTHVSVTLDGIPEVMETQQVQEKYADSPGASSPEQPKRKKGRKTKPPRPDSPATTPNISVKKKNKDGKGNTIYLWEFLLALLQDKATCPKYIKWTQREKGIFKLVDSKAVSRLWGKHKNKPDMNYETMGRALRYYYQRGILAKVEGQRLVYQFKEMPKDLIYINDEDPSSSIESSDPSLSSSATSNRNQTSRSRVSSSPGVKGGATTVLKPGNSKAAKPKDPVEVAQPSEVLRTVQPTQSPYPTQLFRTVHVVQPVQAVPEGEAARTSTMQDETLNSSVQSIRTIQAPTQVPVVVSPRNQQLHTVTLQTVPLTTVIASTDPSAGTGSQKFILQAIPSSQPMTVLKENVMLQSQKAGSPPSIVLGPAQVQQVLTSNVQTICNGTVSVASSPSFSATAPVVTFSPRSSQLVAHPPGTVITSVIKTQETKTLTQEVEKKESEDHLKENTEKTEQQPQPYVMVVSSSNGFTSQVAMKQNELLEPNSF
# Summary of the method: as §1
# EHF = molecular target: T5, EHF (Homo sapiens, UniProt Q9NZC4 1-300)
# T5 sequence: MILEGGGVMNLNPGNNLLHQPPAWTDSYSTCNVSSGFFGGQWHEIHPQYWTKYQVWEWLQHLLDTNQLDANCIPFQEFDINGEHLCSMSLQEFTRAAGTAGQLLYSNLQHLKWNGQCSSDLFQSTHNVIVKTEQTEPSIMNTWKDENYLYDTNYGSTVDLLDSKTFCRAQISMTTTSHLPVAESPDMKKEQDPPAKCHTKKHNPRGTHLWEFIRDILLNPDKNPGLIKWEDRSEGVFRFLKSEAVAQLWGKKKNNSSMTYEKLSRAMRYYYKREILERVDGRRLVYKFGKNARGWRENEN
# Summary of the method: as §1
# SPIB = SPIB (Homo sapiens, UniProt Q01892 1-262)
# Sequence of SPIB (Q01892 whole entry): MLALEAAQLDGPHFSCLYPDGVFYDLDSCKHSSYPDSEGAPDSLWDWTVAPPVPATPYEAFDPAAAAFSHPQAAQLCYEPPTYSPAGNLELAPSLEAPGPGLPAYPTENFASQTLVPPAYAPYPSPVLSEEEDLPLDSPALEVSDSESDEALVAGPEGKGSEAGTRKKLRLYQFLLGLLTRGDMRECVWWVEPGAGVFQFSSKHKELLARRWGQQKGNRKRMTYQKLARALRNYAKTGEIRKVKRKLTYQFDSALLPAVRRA
# Summary of the method: as §1
# ELK3 = molecular target: T6, ELK3 (Homo sapiens, UniProt P41970 1-407)
# T6 sequence: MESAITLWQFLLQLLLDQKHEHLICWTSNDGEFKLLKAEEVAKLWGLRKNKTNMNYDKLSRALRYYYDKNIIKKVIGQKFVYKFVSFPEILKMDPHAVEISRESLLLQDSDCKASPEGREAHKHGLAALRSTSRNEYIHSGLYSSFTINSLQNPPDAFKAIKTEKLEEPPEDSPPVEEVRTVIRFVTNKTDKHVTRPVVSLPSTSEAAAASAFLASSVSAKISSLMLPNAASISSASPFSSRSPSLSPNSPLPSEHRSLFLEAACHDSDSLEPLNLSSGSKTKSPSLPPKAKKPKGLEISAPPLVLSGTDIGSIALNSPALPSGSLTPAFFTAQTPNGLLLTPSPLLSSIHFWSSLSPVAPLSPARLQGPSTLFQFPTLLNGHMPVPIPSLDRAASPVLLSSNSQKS
# Summary of the method: as §1
# ETV5 = ETV5 (Homo sapiens, UniProt P41161 1-510)
# Sequence of ETV5 (P41161 whole entry): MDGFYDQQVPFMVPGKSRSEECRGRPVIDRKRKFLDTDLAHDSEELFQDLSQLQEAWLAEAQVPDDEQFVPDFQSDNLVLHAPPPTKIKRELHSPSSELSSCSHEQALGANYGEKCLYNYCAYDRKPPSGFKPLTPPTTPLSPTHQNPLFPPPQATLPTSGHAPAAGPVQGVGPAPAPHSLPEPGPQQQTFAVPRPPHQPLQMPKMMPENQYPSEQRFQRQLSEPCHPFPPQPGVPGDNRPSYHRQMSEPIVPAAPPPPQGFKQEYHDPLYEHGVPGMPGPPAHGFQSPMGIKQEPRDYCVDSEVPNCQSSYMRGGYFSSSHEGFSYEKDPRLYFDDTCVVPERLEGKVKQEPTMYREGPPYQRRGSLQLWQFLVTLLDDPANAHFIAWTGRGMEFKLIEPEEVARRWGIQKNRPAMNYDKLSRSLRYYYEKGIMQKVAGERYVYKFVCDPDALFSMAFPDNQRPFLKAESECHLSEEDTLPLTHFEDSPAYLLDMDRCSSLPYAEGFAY
# Summary of the method: as §1
# ETV2 = molecular target: T7, ETV2 (Homo sapiens, UniProt O00321 1-342)
# T7 sequence: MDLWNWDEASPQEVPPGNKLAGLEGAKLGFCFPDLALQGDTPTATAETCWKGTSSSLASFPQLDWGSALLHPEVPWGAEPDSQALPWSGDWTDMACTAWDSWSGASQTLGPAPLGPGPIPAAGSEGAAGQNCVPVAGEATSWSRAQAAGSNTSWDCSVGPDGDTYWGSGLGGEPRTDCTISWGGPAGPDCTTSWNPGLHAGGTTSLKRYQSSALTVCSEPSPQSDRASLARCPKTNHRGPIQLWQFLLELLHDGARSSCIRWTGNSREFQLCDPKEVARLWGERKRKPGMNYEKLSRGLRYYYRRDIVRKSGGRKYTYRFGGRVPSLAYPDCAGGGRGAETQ
# Summary of the method: as §1
# ELF3 = molecular target: T8, ELF3 (Homo sapiens, UniProt P78545 1-371)
# T8 sequence: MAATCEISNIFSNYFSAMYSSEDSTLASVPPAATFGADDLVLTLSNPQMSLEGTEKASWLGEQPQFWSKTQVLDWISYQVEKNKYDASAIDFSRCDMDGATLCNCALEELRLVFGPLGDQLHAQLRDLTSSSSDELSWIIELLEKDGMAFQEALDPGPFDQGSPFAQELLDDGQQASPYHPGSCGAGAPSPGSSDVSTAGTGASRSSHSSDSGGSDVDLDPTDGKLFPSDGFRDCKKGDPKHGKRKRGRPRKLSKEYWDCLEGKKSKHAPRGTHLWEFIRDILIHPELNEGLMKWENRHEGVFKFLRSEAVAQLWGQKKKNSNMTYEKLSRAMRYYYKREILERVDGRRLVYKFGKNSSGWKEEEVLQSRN
# Summary of the method: as §1
# ETV1 = ETV1 (Homo sapiens, UniProt P50549 1-477)
# Sequence of ETV1 (P50549 whole entry): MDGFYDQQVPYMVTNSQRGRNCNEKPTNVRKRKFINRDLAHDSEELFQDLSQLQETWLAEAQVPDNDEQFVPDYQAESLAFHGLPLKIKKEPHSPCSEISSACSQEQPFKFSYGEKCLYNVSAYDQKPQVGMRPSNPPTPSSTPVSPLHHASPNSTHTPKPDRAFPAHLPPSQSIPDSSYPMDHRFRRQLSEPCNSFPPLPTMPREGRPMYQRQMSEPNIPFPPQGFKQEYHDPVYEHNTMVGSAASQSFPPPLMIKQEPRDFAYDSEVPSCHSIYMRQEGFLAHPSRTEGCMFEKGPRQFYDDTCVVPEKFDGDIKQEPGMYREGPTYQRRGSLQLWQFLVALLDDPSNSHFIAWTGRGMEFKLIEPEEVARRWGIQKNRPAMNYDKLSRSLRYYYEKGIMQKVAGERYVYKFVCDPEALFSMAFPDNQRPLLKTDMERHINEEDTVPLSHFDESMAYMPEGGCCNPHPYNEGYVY
# Summary of the method: as §1
# ERF = molecular target: T9, ERF (Homo sapiens, UniProt P50548 1-548)
# T9 sequence: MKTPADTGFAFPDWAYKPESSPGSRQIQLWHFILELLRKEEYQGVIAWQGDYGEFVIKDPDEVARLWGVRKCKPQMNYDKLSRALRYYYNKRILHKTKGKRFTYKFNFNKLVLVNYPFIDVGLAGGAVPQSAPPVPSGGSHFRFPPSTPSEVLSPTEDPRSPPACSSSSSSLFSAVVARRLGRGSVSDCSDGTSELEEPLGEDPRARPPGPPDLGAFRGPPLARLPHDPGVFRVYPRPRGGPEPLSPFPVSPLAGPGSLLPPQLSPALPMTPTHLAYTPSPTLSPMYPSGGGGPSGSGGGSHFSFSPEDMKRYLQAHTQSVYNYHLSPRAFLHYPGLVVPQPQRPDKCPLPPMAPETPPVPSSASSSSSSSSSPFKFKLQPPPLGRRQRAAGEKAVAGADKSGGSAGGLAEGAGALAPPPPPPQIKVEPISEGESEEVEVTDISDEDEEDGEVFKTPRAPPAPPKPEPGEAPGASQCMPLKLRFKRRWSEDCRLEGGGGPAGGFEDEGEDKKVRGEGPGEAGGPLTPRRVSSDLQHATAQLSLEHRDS
# Summary of the method: as §1
# ETV3L = molecular target: T10, ETV3L (Homo sapiens, UniProt Q6ZN32 1-361)
# T10 sequence: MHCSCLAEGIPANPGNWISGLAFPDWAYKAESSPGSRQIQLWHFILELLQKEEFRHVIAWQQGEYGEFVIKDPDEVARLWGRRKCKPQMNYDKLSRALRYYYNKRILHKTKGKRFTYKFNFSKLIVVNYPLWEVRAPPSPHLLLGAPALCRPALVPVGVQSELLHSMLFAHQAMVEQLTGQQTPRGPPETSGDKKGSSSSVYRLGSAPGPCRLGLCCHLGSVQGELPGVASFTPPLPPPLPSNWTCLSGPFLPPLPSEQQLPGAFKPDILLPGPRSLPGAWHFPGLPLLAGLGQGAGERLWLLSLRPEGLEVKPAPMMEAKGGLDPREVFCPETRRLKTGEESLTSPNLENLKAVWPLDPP
# Summary of the method: as §1
# ETS2 = molecular target: T11, ETS2 (Homo sapiens, UniProt P15036 1-469)
# T11 sequence: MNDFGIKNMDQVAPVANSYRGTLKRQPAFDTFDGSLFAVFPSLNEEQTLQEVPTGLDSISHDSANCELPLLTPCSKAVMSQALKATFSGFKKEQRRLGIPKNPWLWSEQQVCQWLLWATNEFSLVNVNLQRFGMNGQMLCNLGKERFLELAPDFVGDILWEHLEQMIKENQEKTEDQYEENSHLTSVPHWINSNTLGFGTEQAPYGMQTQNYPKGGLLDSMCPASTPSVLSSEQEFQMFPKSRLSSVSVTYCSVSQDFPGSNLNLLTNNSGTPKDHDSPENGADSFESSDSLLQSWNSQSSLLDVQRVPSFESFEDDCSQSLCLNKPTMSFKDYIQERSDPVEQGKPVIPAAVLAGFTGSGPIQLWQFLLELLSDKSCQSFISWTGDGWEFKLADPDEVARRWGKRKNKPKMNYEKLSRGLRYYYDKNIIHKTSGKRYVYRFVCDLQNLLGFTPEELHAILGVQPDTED
# Summary of the method: as §1
# ETV3 = molecular target: T12, ETV3 (Homo sapiens, UniProt P41162-2 1-143)
# T12 sequence: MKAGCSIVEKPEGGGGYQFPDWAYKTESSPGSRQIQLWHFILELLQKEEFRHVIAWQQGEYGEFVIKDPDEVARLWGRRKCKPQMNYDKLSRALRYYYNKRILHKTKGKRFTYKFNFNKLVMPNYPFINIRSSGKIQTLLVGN
# Summary of the method: as §1
# ETV6 = ETV6 (Homo sapiens, UniProt P41212 1-452)
# Sequence of ETV6 (P41212 whole entry): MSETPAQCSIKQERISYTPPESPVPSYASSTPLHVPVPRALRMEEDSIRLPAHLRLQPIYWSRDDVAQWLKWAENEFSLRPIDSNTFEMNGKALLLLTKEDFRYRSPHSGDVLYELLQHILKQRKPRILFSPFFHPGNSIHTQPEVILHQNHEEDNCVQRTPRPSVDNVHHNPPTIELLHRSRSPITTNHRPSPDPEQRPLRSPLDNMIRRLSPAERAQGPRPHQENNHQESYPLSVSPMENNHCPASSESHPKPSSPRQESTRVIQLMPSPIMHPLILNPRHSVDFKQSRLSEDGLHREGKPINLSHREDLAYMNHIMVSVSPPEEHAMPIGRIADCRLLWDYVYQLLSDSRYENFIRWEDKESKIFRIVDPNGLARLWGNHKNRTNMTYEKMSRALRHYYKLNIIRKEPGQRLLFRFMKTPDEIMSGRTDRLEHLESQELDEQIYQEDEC
# Summary of the method: as §1
sequence,measurement,setting,value
CAACCG,binding signal,FLI1,"1.11 fold enrichment (6-mer frequency, TF over GST control)"
same,binding signal,ELK1,"1.13 fold enrichment (6-mer frequency, TF over GST control)"
same,binding signal,GABPA,"1 fold enrichment (6-mer frequency, TF over GST control)"
same,binding signal,ERG,"1.11 fold enrichment (6-mer frequency, TF over GST control)"
same,binding signal,ELF1,"1.03 fold enrichment (6-mer frequency, TF over GST control)"
same,binding signal,EHF,"1.06 fold enrichment (6-mer frequency, TF over GST control)"
same,binding signal,SPIB,"1.15 fold enrichment (6-mer frequency, TF over GST control)"
same,binding signal,ELK3,"1.2 fold enrichment (6-mer frequency, TF over GST control)"
same,binding signal,ETV5,"1.03 fold enrichment (6-mer frequency, TF over GST control)"
same,binding signal,ETV2,"1.08 fold enrichment (6-mer frequency, TF over GST control)"
same,binding signal,ELF3,"1.08 fold enrichment (6-mer frequency, TF over GST control)"
same,binding signal,ETV1,"1.06 fold enrichment (6-mer frequency, TF over GST control)"
same,binding signal,ERF,"1.03 fold enrichment (6-mer frequency, TF over GST control)"
same,binding signal,ETV3L,"1.09 fold enrichment (6-mer frequency, TF over GST control)"
same,binding signal,ETS2,"1.11 fold enrichment (6-mer frequency, TF over GST control)"
same,binding signal,ETV3,"1.08 fold enrichment (6-mer frequency, TF over GST control)"
same,binding signal,ETV6,"1.13 fold enrichment (6-mer frequency, TF over GST control)"
